# In all, about 65,000 compounds went through this assay and about 450 (0.69%) were called active. Only a selection was taken, and actives are over-represented in it overall. Unmarked numbers belong to inactive results.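 Rule for the calls: active = HER2 level under 5% of the carrier-only control; inconclusive = no clear call, values can overlap the other calls; inactive = the rest.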
# Target: Receptor tyrosine-protein kinase erbB-2 (Homo sapiens) (UniProt P04626)
# Assay: inhibitors of Her2 protein expression, primary screen, SKBR-3 cells, AlphaScreen, 66K library (AID 645);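 note: 100% = DMSO carrier and 0% = 500 nM PU-H71 HSP90 inhibitor; lower value means stronger loss of Her2 protein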
# Conditions: SKBR-3 HER2 protein level, 18-24 h, at 10 µM, hits give low values
# Sequence of Receptor tyrosine-protein kinase erbB-2 (Homo sapiens) (P04626 whole entry, looked up): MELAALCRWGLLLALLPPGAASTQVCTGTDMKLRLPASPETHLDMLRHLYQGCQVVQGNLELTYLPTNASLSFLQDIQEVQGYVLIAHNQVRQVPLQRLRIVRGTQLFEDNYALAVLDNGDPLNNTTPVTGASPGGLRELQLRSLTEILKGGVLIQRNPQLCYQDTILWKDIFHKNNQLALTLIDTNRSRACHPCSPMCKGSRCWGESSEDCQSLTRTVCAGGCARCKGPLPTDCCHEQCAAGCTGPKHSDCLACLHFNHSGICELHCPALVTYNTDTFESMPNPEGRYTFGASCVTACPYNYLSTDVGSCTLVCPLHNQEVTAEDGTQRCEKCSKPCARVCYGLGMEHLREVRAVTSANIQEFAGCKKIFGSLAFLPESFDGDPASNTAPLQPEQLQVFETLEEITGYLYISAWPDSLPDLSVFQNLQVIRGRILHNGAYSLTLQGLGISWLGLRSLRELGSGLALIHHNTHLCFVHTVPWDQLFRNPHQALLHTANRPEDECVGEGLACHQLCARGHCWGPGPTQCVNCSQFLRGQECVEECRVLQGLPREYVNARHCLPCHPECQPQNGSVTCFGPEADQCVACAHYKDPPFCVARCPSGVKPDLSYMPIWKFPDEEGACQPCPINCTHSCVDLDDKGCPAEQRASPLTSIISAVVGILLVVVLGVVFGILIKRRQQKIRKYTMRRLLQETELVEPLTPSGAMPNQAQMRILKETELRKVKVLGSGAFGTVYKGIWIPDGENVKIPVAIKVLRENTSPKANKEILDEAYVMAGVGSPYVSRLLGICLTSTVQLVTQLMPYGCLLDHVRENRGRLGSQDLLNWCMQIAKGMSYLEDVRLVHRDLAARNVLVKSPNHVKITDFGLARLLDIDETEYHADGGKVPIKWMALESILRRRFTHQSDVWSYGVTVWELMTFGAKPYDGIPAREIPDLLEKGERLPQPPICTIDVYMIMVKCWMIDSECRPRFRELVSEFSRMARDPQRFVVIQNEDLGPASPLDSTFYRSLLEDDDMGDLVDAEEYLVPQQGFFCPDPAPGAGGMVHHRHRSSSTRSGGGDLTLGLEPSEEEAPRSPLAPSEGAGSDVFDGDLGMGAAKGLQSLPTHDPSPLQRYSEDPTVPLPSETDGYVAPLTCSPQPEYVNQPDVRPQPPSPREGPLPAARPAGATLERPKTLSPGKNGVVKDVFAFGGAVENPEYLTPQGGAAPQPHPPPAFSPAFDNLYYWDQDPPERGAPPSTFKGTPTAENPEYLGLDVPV
row,Compound,HER2 level % of control
1,CC(=O)N1CN2CN(C(C)=O)CC(C(=O)c3ccc(Br)cc3)(C2)C1,119%
2,Cc1ccc(Cn2nnnc2CN2CCC(n3nnc4ccccc43)CC2)cc1,69.1%
3,CC(=O)c1c(O)n(C2CCCCCC2)c(=O)[nH]c1=O,69.8%
4,CC(=NCC1CCCO1)c1c(O)n(-c2ccccc2)c(=O)[nH]c1=O (stereo not given),-16.3% (active)
5,CCC(=NCCCO)c1c(O)n(-c2ccc(OC)cc2)c(=O)[nH]c1=O,92.7%
